ELG1 genotoxic: induces genotoxicity in HEK293T cells with luciferase-tagged ELG1; AID 504466; Potency, µM (doses to about 46 µM), without a hit: at the highest dose activity change, positive = activation, most hits filed as activators; 1.3% of 330,000 active; HEK293T ELG1-luciferase reporter, luminescence, 16 h; note: % of control where 0% means no effect; nearly all actives have a fitted effect of over 60% in size
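ELG1-luciferase HEK293T cells, 2,000/well; compound pinned in; 16 hr, 37 °C, 5% CO2; ONE-Glo, 30 min RT; luminescence on CCD imager.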
Rab9 prom act: activates the Rab9 promoter | AID 485297 | 2.8% of 320,000 active | Potency, µM (top dose mostly 9.22 µM), for the others: at the top dose activation, negative = inhibition, usual class: activators | Huh7 Rab9 promoter-luciferase reporter, luminescence, 24 h; note: % of control where 0% means no effect; nearly all actives have a fitted effect of over 60% in size
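Cell-based reporter: Huh7 stable for Rab9 promoter-driven luciferase, plated in reduced-serum medium with 10% FBS at 1500 cells/well, compound-treated 24 h at 37 °C, luminescence read after 10 min reagent.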
NPC1 promoter act: activates the NPC1 promoter; 2.4% of 320,000 active; Huh7 NPC1 promoter luciferase reporter, 24 h; Potency, µM (series often up to 9.22 µM), for the others: at the top dose activation, most hits filed as activators; AID 485313; note: % of control where 0% means no effect; nearly all actives have a fitted effect of over 60% in size
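Readout is luciferase luminescence, reflecting NPC1 promoter activation in stably transfected Huh7 cells after 24 h compound exposure at 37 °C in reduced-serum medium with 10% FBS.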
FLuc modulator: counter-screen for miR-21 project: firefly luciferase inhibitors or activators; P08659; purified FLuc, Km substrates, luminescence inhibition; Potency, µM (doses to about 57.5 µM), for the others: at the highest dose activity change, negative = inhibition, most hits filed as inhibitors; 6.9% of 360,000 active; AID 588342;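 note: plate controls were vehicle for no effect and reference inhibitor for full effect; nearly all actives have a fitted effect of over 55% in size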
Target sequence (P08659 whole entry, looked up): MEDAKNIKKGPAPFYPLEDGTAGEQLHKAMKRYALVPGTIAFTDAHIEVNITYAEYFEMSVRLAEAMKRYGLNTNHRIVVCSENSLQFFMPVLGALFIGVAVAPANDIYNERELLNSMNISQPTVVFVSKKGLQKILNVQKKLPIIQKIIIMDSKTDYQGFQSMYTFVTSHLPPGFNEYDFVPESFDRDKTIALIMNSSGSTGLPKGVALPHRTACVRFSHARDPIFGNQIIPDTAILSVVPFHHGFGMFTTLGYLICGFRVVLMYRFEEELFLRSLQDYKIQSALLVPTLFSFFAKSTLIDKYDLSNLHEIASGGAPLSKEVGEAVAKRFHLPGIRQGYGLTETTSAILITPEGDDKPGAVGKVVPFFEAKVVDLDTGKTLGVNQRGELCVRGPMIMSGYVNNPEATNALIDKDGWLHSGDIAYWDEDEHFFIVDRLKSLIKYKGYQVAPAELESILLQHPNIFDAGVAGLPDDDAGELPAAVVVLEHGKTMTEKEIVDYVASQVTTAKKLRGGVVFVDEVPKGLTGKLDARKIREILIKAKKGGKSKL
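Biochemical qHTS of compounds, final roughly 60 µM downward over six points, against 10 nM purified firefly luciferase using Km concentrations of substrates (10 uM D-luciferin, 10 uM ATP) in Tris acetate pH 7.5 buffer; luminescence output.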
SMN2 splice enh: SMN2 splice variant enhancement. 2.8% of 210,000 active. HEK293 SMN2-luciferase splicing reporter, luminescence, 30-36 h. Potency, µM (top dose mostly 46.1 µM), for the others: at the highest dose activity change, positive = activation, hits mostly activators; note: % of control where 0% means no effect; nearly all actives have a fitted effect of over 55% in size
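HEK293 cells carry an SMN2 […]–luciferase reporter in which exon 7 inclusion puts luciferase in frame. Cells were plated 10-12 h before compound addition, then incubated 30-36 h at 37C. ONE-Glo luminescence was read; sodium butyrate at 4.5 mM final served as control.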
uPA generation: blocks generation of uPA at the cell surface; 0.31% of 330,000 active; cell surface uPA generation assay, qHTS; Potency, µM (series often up to 38.3 µM), inactives show at the highest dose activity change, negative = inhibition, usual class: inhibitors; active = well fitted inhibition curve with a large enough effect; inconclusive = small, poorly fitted or top-dose-only effect; inactive = no such curve, though single readings can be large or run the other way; tested in mouse RAW 264.7 cells; note: % is set by controls: 0 for no effect and ±100 for the full control effect; nearly all actives have a fitted effect of over 55% in size
An asterisk follows results filed as active; u = inconclusive; x = no result shown; [ ] = remark or other dose. Most compounds without a hit are left out; they make up all but 7.3% or so of the library. Unless noted, calls come from the whole dose curve; as a rule, active = well fitted curve in the direction sought with a large enough effect; inconclusive = small, poorly fitted or top-dose-only effect, or another doubt; inactive = no such curve, though single readings can be large; an effect the other way counts as inactive or inconclusive. Potency is the fitted concentration of half-maximal effect.

SMILES	ELG1 genotoxic	Rab9 prom act	NPC1 promoter act	FLuc modulator	SMN2 splice enh	uPA generation
O=C(CNC(=O)c1ccc2c(c1)OCCO2)N/N=C/c1ccc(Cl)cc1	-1%	-2%	-2%	u	-1%	-3%
CN(C)c1nc2c(c(=O)[nH]c(=O)n2C)n1Cc1ccc(F)cc1	u	-9%	1%	0%	12%	16%
Cc1cc2nn(-c3ccccc3)nc2cc1NC(=O)c1cccs1	u	2µM*	u	6µM*	u	-9%
CCCc1ccc2oc(C(=O)NCCc3cnn(C)c3)c(C)c2c1	u	1.8µM*	3.5µM*	13µM*	x	-14%
O=c1[nH]c(-c2cccnc2)nc2sc(-c3ccccc3)cc12	u	26%	-23%	4.8µM*	29%	u
Cc1cc2ncn(C(=O)c3ccc4c(c3)OCO4)c2cc1C	3%	8%	-13%	u	-14%	11%
Cc1c2cnn(-c3ccccc3)c(=O)c2c(C)n1CCCC(=O)NCCN1CCN(C)CC1	0%	1%	-3%	1%	x	0%
Cc1cc(C(=O)CSc2nn(-c3ccccc3)c(=S)s2)c(C)n1Cc1ccco1	-3%	11%	1%	-11%	-16%	x
COc1cccc(-c2csc(N3CCC(C(N)=O)CC3)n2)c1	x	x	x	17µM*	x	x
O=C(COC(=O)C1CCC1)Nc1ccc(Oc2ccccc2)cc1	6%	-6%	1%	u	-20%	x
CCC(=O)OCC(=O)c1cc(C)n(-c2ccc(Br)cc2)c1C	-4%	-2%	-5%	4.3µM*	-28%	-3%
CN(C)c1ccc(/C=N/OC(=O)Nc2ccccc2Cl)cc1	10%	29%	5%	24µM*	x	3%
CCc1ccc(NC(=O)C(=O)c2cn(CC(=O)N3CCCCC3)c3ccccc23)cc1	-2%	-2%	0%	9.5µM*	3%	5%
COc1ccc(-c2csc(Nc3ncccn3)n2)cc1C	u	0.18µM*	0.71µM*	-16%	x	1%
CCc1ccc(NC(=O)C2C3/C=C\CCCCC32)cc1 (configuration not stated)	u	3.2µM*	4.5µM*	u	11µM*	-3%
CCOC(=O)c1sc2nc(NC(=O)C(C)(C)C)sc2c1C	2.6µM*	1.3µM*	0.89µM*	2.7µM*	u	u
COc1cc(CNc2ccc3[nH]c(=O)[nH]c3c2)cc(Cl)c1OCc1ccc(F)cc1	x	x	x	-4%	x	x
Cc1cc(C(=O)O/N=C(\N)c2ccncc2)ccc1[N+](=O)[O-]	u	3.2µM*	u	17µM*	x	-4%
COc1ccc(Nc2ncnc3sc(-c4ccccc4)cc23)cc1	-3%	3%	3%	u	-19%	x
CC(/C=N/NC(=O)c1cccc([N+](=O)[O-])c1)=C\c1ccccc1	9%	21%	u	-13%	-2%	x
COC(=O)c1sccc1NC(=S)N1CCN(c2ccccc2F)CC1	-3%	-8%	-1%	1%	-5%	2%
Cc1cccc(Cn2c(=O)n(CCc3ccccc3)c(=O)c3sc4ccccc4c32)c1	x	x	x	-5%	4%	x
Cc1cc(C(=O)COc2cccnc2[N+](=O)[O-])c(C)n1Cc1cccs1	u	2%	-2%	24µM*	-38%	-4%
O=C(COC(=O)c1cc2ccccc2oc1=O)Nc1cccc(S(=O)(=O)N2CCCCCC2)c1	u	12%	2%	-19%	17%	1%
CC1CC1c1ccc(/C=C(\C#N)C(=O)Nc2cc(Cl)ccc2Cl)o1 (configuration not stated)	-2%	-4%	-2%	1%	9%	4%
SMILES	ELG1 genotoxic	Rab9 prom act	NPC1 promoter act	FLuc modulator	SMN2 splice enh	uPA generation
COc1ccc(-c2cc(C(=O)N/N=C/c3cc(OC)c(OC)cc3OC)c3ccccc3n2)cc1	x	x	x	x	x	4%
O=C(O)CSc1c2c(nc3cc(C(=O)Nc4cccc(C(F)(F)F)c4)ccc13)CCC2	0%	-3%	-1%	27µM*	x	0%
O=C(CCCN=C1NS(=O)(=O)c2ccccc21)Nc1ccc(Cl)cc1	0%	-4%	-3%	4%	x	6%
CCCc1ccc2oc(C(=O)N3CCCC3)c(C)c2c1	u	u	23%	21µM*	x	3%
Cc1oc(-c2ccc3c(c2)OCCO3)cc1C(=O)O	-12%	-39%	-34%	2.4µM*	-36%	-7%
Cn1c(=O)n(C)c2cc(/C=N/NC(=O)c3ccc(Cl)cc3Cl)ccc21	14%	-4%	0%	5%	28%	1%
CCCCN(CC)CCCNC(=O)Cn1ncc2c3ccccc3n(Cc3ccccc3F)c2c1=O	x	x	x	6%	9%	x
O=C(O)c1cccc(NC(=O)c2ccc(N3C(=O)c4ccc(C(=O)Nc5cccc(C(=O)O)c5)cc4C3=O)cc2)c1	0%	u	17%	27µM*	x	0%
Cc1ccc(NC(=O)CCSc2ccccn2)cc1	u	3.2µM*	3.5µM*	6µM*	14µM*	-7%
COC(=O)C1=C(C)NC(=O)/C1=C\c1cc(C)n(-c2ccccc2)c1C	1%	u	20%	11µM*	152%	1%
COc1cccc(-c2ccnc3[nH]n(-c4ccccc4)c(=O)c23)c1	14%	u	20%	u	13%	7%
Cc1cc(C)n(-c2ncccc2[N+](=O)[O-])n1	0%	-5%	0%	1%	x	-1%
COc1ccc(/C=N\NC(=O)C2=NNC(=O)C2C)cc1 (configuration not stated)	u	u	u	6µM*	7%	-13%
Cn1cnnc1SCc1ccc(C(=O)N/N=C/c2cccs2)cc1	11%	-23%	2%	17µM*	u	u
O=C(CSc1ncc(-c2ccc(F)cc2)[nH]1)Nc1cccc(O)c1	-6%	3%	1%	19µM*	x	0%
Cc1cc(-c2nc3ccccc3s2)ccc1N	x	x	x	x	x	-10%
Cc1cc(=O)oc(C)c1C(=O)OCC(=O)c1ccc2ccccc2c1	1%	12%	15%	3.4µM*	-21%	-3%
CCc1ccc(NC(=S)N2CCN(C)CC2)cc1	u	u	29%	6µM*	x	-8%
O=C(Nc1ccc(F)cc1)c1cc2ccccc2o1	21%	3.2µM*	3.5µM*	6.7µM*	x	u
CC1CCN(c2cc3c(cc2F)c(=O)c(S(=O)(=O)c2ccc(Cl)cc2)cn3C)CC1	x	x	x	-5%	x	x
CC(Sc1nc(-c2ccccc2)c(C#N)c(=O)[nH]1)C(=O)Nc1ccc(F)cc1 (configuration not stated)	x	x	x	17µM*	x	x
O=C(CCN1CCc2ccccc21)c1ccc2c(c1)OCCO2	14%	u	u	8.5µM*	-5%	-5%
